# Compounds with a hit are over-represented: about 6.9% of the library has one in this group of screens.
# KB-3-1 cytotox: KB-3-1 parental cell cytotoxicity | KB-3-1 viability, CellTiter-Glo ATP luminescence, 72 h | Potency, µM (doses to about 46.1 µM), usual class: cytotoxic | 400,000 compounds, 1.4% hits | AID 1347075; further: potency means the concentration at half of the fitted maximal effect; on the % scale 0 is the no-effect control and ±100 the full control effect; nearly all actives have a fitted effect of over 60% in size
#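 KB-3-1 parental drug-naive adenocarcinoma cells in DMEM/10% FBS, incubated 72 h at 37 C with pin-transferred compounds across a concentration series. Viability by CellTiter-Glo luminescence; concentration-response curves fitted after normalization.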
# MCF10A rerep: induces DNA re-replication in MCF 10a normal breast cells; AID 624296; MCF 10A DNA re-replication, Hoechst nuclear intensity, 48 h; 350,000 compounds, 2.9% hits; Potency, µM (series often up to 46.1 µM), without a hit: at the top dose activity, positive = re-replication, actives largely listed as activators; further: potency means the concentration at half of the fitted maximal effect; % of control where 0% means no effect; nearly all actives have a fitted effect of over 50% in size
# ASM inhibitor: human S-ASM enzyme inhibition. P17405. placental ASM, HMU-PC fluorogenic substrate, 60 min. Potency, µM (doses to about 57.5 µM), inactives show at the highest dose activity change, negative = inhibition, usual class: inhibitors. 340,000 compounds, 0.006% hits; further: potency means the concentration at half of the fitted maximal effect
# Target sequence (P17405 47-631 limits assumed): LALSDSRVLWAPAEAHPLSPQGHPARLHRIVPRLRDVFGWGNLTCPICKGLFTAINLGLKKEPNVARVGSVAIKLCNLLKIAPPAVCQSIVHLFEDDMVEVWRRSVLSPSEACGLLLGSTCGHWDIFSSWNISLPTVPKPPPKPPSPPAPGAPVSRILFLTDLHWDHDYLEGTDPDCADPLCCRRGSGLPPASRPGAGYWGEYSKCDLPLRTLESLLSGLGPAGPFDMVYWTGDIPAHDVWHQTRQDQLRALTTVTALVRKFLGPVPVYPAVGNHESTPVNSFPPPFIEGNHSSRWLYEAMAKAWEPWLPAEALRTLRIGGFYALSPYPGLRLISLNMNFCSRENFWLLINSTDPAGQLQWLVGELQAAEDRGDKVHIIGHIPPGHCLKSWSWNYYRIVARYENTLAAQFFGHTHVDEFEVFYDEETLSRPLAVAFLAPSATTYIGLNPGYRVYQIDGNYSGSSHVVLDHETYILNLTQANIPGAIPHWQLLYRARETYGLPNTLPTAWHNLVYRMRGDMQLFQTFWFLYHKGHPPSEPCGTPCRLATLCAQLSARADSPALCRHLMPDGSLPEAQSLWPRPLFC
#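 qHTS format. ASM enzyme prepared from human placenta hydrolyses the fluorogenic substrate HMU-PC0 (9 uM final) over 60 min at 37 °C after a 10 min compound preincubation.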
# Giardia kill: Giardia lamblia killing. Giardia lamblia trophozoite viability. activity change, % at 7.66 µM, hits read low. 340,000 compounds, 0.15% hits. AID 540267; in the data active means activity change below about -80%; inconclusive means between about -30% and that limit;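 further: parasites exposed to compound for two days anaerobically before the ATP read; on the % scale 0 is the no-effect control and ±100 the full control effect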
#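 ATP-content bioluminescence gauges trophozoite survival. Cells (100/well) receive compound and incubate anaerobically for 48 hrs at 37 deg C; detection reagent follows for 15-30 min at room temperature.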
# SW480 rerep: DNA re-replication induction in SW480 cells; AID 624297; 340,000 compounds, 1.8% hits; Potency, µM (top dose mostly 46.1 µM), for the others: at the top dose re-replication activation, most hits filed as activators; SW480 DNA re-replication, Hoechst DNA content imaging, 48 h; further: potency means the concentration at half of the fitted maximal effect; % of control where 0% means no effect; nearly all actives have a fitted effect of over 55% in size
#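 Image-based read-out: total Hoechst fluorescence of nuclei (405 nm excitation, 500-530 nm emission), with hits raising the fraction of high-intensity nuclei. SW480 colon cells incubated 48 hr with compounds at 37 C.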
# KB-V1 MDR tox: kills drug-selected multidrug resistant KB-V1 cells. KB-V1 MDR cells viability, CellTiter-Glo, 72 h. Potency, µM (top dose mostly 46.1 µM), hits mostly cytotoxic. 400,000 compounds, 3.4% hits. AID 1347076; further: potency means the concentration at half of the fitted maximal effect; on the % scale 0 is the no-effect control and ±100 the full control effect; nearly all actives have a fitted effect of over 60% in size
#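 KB-V1 MDR subline cells in DMEM (phenol-red free, 10% FBS) exposed to compounds in qHTS concentration series for 72 h at 37 degrees C. Viability read by CellTiter-Glo luminescence; concentration-effect curves fitted after normalization and correction.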
# An asterisk follows results filed as active; i = inactive; u = inconclusive; x = no result shown; ! = not active in a repeat; [ ] = dose if it differs, or a comment. Unless noted, the call rests on the fitted dose curve; in most records, active means well fitted curve in the direction sought with a large enough effect; inconclusive means small, poorly fitted or top-dose-only effect, or another doubt; inactive means no such curve, though single readings can be large; an effect the other way counts as inactive or inconclusive.
SMILES,KB-3-1 cytotox,MCF10A rerep,ASM inhibitor,Giardia kill,SW480 rerep,KB-V1 MDR tox
Nc1ccc2c(c1)COc1ccccc1O2,i,3%,-1%,7,-3%,18µM*
O=C(CN(CCc1ccccc1)S(=O)(=O)c1ccc(Br)cc1)N/N=C/c1ccccc1C(=O)O,i,5%,-1%,6,-20%,i
CCC(=O)c1ccc(/C=C/c2nc3ccccc3n2C)o1,i,8.2µM*,i,u,18µM*,i
CCN(Cc1ccccc1)C(=O)C1CCN(S(=O)(=O)c2ccc3c(c2)CCCN3C(C)=O)CC1,i,x,x,x,x,i
Cc1ccc(COc2cccc3c2CCN(Cc2ccc(F)cc2)C3=O)cc1,u,23%,-4%,-13,16%,5.8µM*
Cc1ccc(S(=O)(=O)c2cc3c(=O)n4ccccc4nc3n(CC3CCCO3)c2=N)cc1C (centres undefined),i,-17%,71%,8,16%,4.6µM*
Cc1ccc(S(=O)(=O)Oc2ccccc2/C=N/Nc2ccc(C(=O)O)cc2)cc1,i,18µM*,17%,3,u,u
Cc1cc(-c2cc(NC=O)c3ncc(-c4cccc(C(=O)NCCN(C)C)c4)n3c2)cc(C)c1O,i,x,x,x,x,i
CCc1cnc2c(c1SCC(=O)NCc1ccc(C)cc1)c(=O)n(C)c(=O)n2C,i,x,x,x,x,i
COc1ccccc1-c1cc(C(F)(F)F)nc(S(=O)(=O)CCCC(=O)Nc2cc(OC)c(OC)c(OC)c2)n1,i,x,x,x,x,u
CCOC(=O)C1CCN(C(=O)CN2c3ccc(CC)cc3-c3ccccc3S2(=O)=O)CC1,i,x,x,x,x,i
Cc1cc(-n2c(C)nc3ccccc3c2=O)ccc1NC(=O)c1cccc([N+](=O)[O-])c1C,i,x,x,x,x,i
Cc1ccc(C(=O)N(C)CC(=O)Nc2ccc(Cl)c(C(F)(F)F)c2)cc1S(=O)(=O)N1CCCCC1,u,21µM*,-17%,9,u,u
c1ccc(N2CC3CCc4ccccc4C3=N2)cc1 (centres undefined),i,21µM*,i,5,7.3µM*,i
NCC(=O)NCC(=O)OCc1ccccc1,i,1µM*,3%,8,-29%,i
COc1ccc(-c2cc(=O)c3cc(F)ccc3[nH]2)cc1,i,u,5%,-5,13%,i
COc1ccc(CCNC(=O)C(C(=O)c2ccccc2)n2cc(Cl)ccc2=O)cc1OC (centres undefined),i,-3%,-1%,-14,4%,16µM*
COc1ccc(N(CC(=O)Nc2cc(Cl)ccc2C)S(=O)(=O)c2c(C)n[nH]c2C)cc1,9.2µM*,-4%,0%,7,-1%,i
Cc1cc(-c2nnc(-c3cc4ccccc4oc3=O)o2)c(C)n1-c1ccccc1,u,5.8µM*,11%,-14,u,u
Cc1cccc(-n2c(N)c(C(=O)NCCN3CCOCC3)c3nc4ccccc4nc32)c1,i,21µM*,i,-6,u,i
CNC(=O)Nc1cc(C)nn1C,i,-5%,6%,-24,23µM*,i
COC(=O)c1ccc(C)c(NC(=S)NCc2ccc(Cl)cc2)c1,i,5%,-2%,3,-6%,23µM*
COc1ccc(NC(=O)C2CCCN(c3ncccn3)C2)cc1 (centres undefined),i,-25%,1%,-11,-29%,i
O=C(CCl)Nc1cccc(S(=O)(=O)NC2=NCCCCC2)c1,u,u,-5%,-18,25%,u
Cc1ccccc1C(=O)N1CCN(c2ccc(NC(=O)CSc3ccc(Cl)cc3)cc2)CC1,18µM*,u,-3%,-5,-4%,u
SMILES,KB-3-1 cytotox,MCF10A rerep,ASM inhibitor,Giardia kill,SW480 rerep,KB-V1 MDR tox
COc1ccc(-c2csc3ncnc(N4CCN(c5ccccc5O)CC4)c23)cc1,i,u,-8%,-2,17%,i
COc1ccc(/C=N\NC(=O)c2cc3c(ccc4ccccc43)o2)cc1O,u,12µM*,-8%,5,u,i
CCOCCCNC(=O)c1c(N)n(-c2ccc(S(N)(=O)=O)cc2)c2nc3ccccc3nc12,i,u,i,-4,u,i
CCOC(=O)c1ccccc1NC(=O)Cc1c(C(=O)O)c(C)cn1C,i,x,x,x,x,i
COc1ccc(NC(=O)CSc2nc(-c3ccco3)cc(C(F)(F)F)n2)cc1,i,x,x,x,x,i
COc1ccc(C(=O)CSc2nnc(CNc3ccc(C)cc3C)n2Cc2ccco2)cc1,u,26%,-12%,-11,0%,3.7µM*
O=C1OCC2=C1C(c1ccc3c(c1)OCO3)c1cc3c(cc1O2)OCO3 (centres undefined),3.3µM*,8.2µM*,-1%,-7,4.6µM*,1.5µM*
CSc1ccc(C(=O)C2CCCN(S(=O)(=O)N(C)C)C2)cc1 (centres undefined),u,-2%,0%,16,-2%,21µM*
COc1ccc(CNC(=O)c2cc3cc(OC)ccc3oc2=O)cc1,15µM*!,16µM*,142%,-1,-8%,u
Cc1cccc(C(=O)OCC(=O)c2ccc(CC(=O)N3CCOCC3)s2)c1C,i,5%,1%,-3,5%,i
CC(C)(C)n1nnnc1C(c1ccc(Cl)cc1)N1CCCc2ccccc21 (centres undefined),i,3%,1%,-16,-4%,u
O=C(NCc1cccs1)c1ccc(CSc2nc3ccncc3n2Cc2ccccc2)cc1,i,x,x,x,x,u
CCc1nc2ccc(C(=O)NCc3ccccc3C)cc2nc1CC,i,x,x,x,x,i
COc1cc(Cl)ccc1OCc1cc(C(=O)N2C[C@]3(C)C[C@H]2CC(C)(C)C3)no1,x,21µM*,-1%,8,7%,x
O=C(NCc1ccco1)c1cc2sccc2n1Cc1ccccc1,i,-4%,-5%,11,15%,16µM*
CCOc1ccccc1OCCCC(=O)N1CCN(S(=O)(=O)c2ccc(C)cc2)CC1,i,10%,1%,-7,3%,i
C=CCN1C(=CCO)[C@H]2C[C@H]3[C@@H]1CC[C@@]31c3ccccc3N3C=C4[C@@H]5N(/C=C/2[C@H]31)c1ccccc1[C@]51CC[C@H]2[C@H]1C[C@@H]4/C(=C/CO)N2CC=C,x,-4%[20.6 µM],x,x,-8%[20.6 µM],x
CC1CCCC(NC(=O)CN2CCN(S(=O)(=O)c3cccs3)CC2)C1C (centres undefined),i,1%,-2%,-6,0%,i
COc1ccc(/C=N/NC(=O)c2cc3c(ccc4ccccc43)o2)cc1OC,u,16µM*,87%,-5,u,u

# Assay outcomes (PubChem)
